An excerpt weighted towards active compounds, which were near 1.5% of everything screened.
IL1B cytotox: HUVEC cytotoxicity counter-screen, IL-1B stimulated. HUVEC cell count loss, Hoechst imaging. cell count reduction, % at 2 µM. 94,000 compounds, 0.41% hits. AID 845;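 active = cell count reduction more than 3 SD above the screen-wide mean, cut at about 70% in these data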;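 also: normalized per plate to untreated control cells as the no-loss baseline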
NFkB transloc inh: blocks IL-1B driven NFkB nuclear translocation in HUVEC cells; HUVEC IL-1B NFkB p65 nuclear translocation imaging; 94,000 compounds, 0.43% hits; inhibition, % at 2 µM;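 active = inhibition above about 30% together with a positive call from visual inspection of the well image, limit read from the data; inconclusive = inhibition above a set limit but visual check negative; inactive = inhibition not above a set limit, visual check negative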;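 also: nuclear over cytoplasmic p65 intensity ratio measured by imaging; 0% = IL-1B stimulated DMSO wells and 100% = unstimulated DMSO wells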
VCAM1 TNFa inh: reduces TNF alpha induced VCAM1 expression in HUVEC. HUVEC TNFa-induced VCAM-1 immunofluorescence, high-content imaging. inhibition, % at 2 µM. 95,000 compounds, 0.48% hits;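 active = inhibition above the batch mean plus 3 SD, with images confirmed as a hit by eye, cut at about 37% in these data; inconclusive = inhibition above that limit but hit not confirmed in images; inactive = inhibition not above that limit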;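 also: 0% = TNF-stimulated DMSO wells and 100% = unstimulated control wells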
IL1B NFkB pot: enhances IL-1B driven NFkB nuclear translocation. HUVEC IL-1B NFkB p65 nuclear translocation imaging. activation, % at 2 µM. 94,000 compounds, 0.3% hits;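 active = activation above 40%, about the mean plus 3 SD, also judged a hit on visual image review; inconclusive = activation above 40% but not a hit on visual review; inactive = activation not above 40% and no visual hit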;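 also: percent activation is computed from the nuclear over cytoplasmic p65 intensity ratio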
TNFa cytotox: HUVEC cytotoxicity counter-screen, TNF alpha stimulated | HUVEC TNFalpha-stimulated, Hoechst cell count, imaging | cell count reduction, % at 2 µM | 93,000 compounds, 0.17% hits | AID 848;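 active = cell count reduction exceeding the screen mean by over 5 SD, scaled to untreated wells per plate, cut at about 78% in these data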;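 also: cells counted after 24 h of TNF alpha exposure following the 1 h pretreatment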
The depositor's hits bear a star; u = inconclusive; x = no result given.

SMILES	IL1B cytotox	NFkB transloc inh	VCAM1 TNFa inh	IL1B NFkB pot	TNFa cytotox
Cc1ccc2[nH]c3c(c2c1)CCC3=O	-3.8	6.7	49.7*	-6.7	2.1
COc1ccccc1OCc1ccc(C(=O)Nc2ccncc2)o1	5.5	6.4	-3.3	-6.4	-8.3
CCOC(=O)c1c(NC(=O)C2c3ccccc3Oc3ccccc32)sc(C(=O)N(CC)CC)c1C	-44.5	2.5	4.8	-2.5	-3.1
COc1ccc(-c2cn3ccc4ccccc4c3n2)cc1	-24.4	-40.4	20.7	40.4*	-19.7
COCCn1nnnc1C(C(C)C)N1CCN(C(=O)c2ccco2)CC1 (configuration not stated)	87.7*	28.9	-10.4	-28.9	2.7
COc1ccc(NC(=O)C2CCCNC2)cc1OCC(C)C (configuration not stated)	28.6	11.3	-11.0	-11.3	-4.0
CCOc1ccc(S(=O)(=O)Nc2cc(OC)ccc2OC)cc1	22.1	21.8	58.8*	-21.8	67.4
Cc1noc(C)c1CSc1nc2ccccc2c(=O)n1-c1ccc(Cl)cc1	88.7*	1.4	-18.1	-1.4	-9.8
CCOC(=O)C1CCCN(Cc2c(Cl)cccc2Cl)C1 (configuration not stated)	x	x	-2.7	x	1.5
CCC(C)C1C(C#N)=C(N)Oc2n[nH]c(C)c21 (configuration not stated)	2.5	3.3	-6.8	-3.3	-19.5
CCN(CC)CCCn1c(=S)[nH]c2ccc(Cl)cc2c1=O	-38.1	-35.8	6.9	35.8	0.7
CCc1ccc(C(=O)/C=C/c2ccc([N+](=O)[O-])o2)cc1	-18.2	44.2*	49.0*	-44.2	-6.1
COc1ccc2c(c1)[nH]c(=O)c1sc3ccccc3c12	x	x	3.2	x	-5.7
Cc1ccc(-c2nc(CSCC(=O)Nc3cc(C)on3)c(C)o2)cc1	18.5	16.4	38.3	-16.4	88.9*
Cn1cc(C(=O)c2ccc(Cl)cc2)cc1-c1nc2ccccc2n1C	-68.7	-13.7	-6.6	13.7	-17.7
Cc1c(Cl)cccc1NC(=O)CCN1CCCCC1	9.2	0.9	16.4	-0.9	-7.6
COc1ccc(/C(N)=N/OC(=O)CSc2ccccc2)cc1OC	10.6	20.1	15.2	-20.1	-8.9
Cc1c(/C(O)=C2/C(=O)C(=O)N(CCN3CCOCC3)C2c2cccnc2)cnn1-c1ccccc1 (configuration not stated)	2.3	-59.6	6.1	59.6*	-18.5
CC(C)CCN1CC(O)=C(c2nc3ccccc3[nH]2)C1=N	0.3	-6.7	5.6	6.7	-12.1
CC(=O)Nc1ccc(NC(=O)CN2CCN(c3cccc(C(F)(F)F)c3)CC2)cc1	-23.8	34.2*	-13.1	-34.2	-8.6
Cn1c(C(=O)NCCN2CCOCC2)cc2sccc21	-0.4	7.8	64.1	-7.8	88.3*
Cc1cc(Cl)cc(Br)c1OCCCN1C(=O)NC(C)(C)C1=O	-27.0	-0.9	3.2	0.9	-39.2
C=CCSc1nc2ccccc2n1C(=O)/C=C/c1ccc(OC)c(OC)c1	3.1	8.6	-7.9	-8.6	7.6
CCCCCc1nnc(NC(=O)OCCC)s1	2.0	3.3	-9.1	-3.3	-3.2
O=C1CC(c2ccccc2F)c2cc3c(cc2N1)CCC3 (configuration not stated)	18.5	-4.8	5.6	4.8	16.6
SMILES	IL1B cytotox	NFkB transloc inh	VCAM1 TNFa inh	IL1B NFkB pot	TNFa cytotox
O=C1CC(c2cc(Br)ccc2F)c2cc3c(cc2N1)CCC3 (configuration not stated)	29.9	6.3	82.5*	-8.8	x
COc1cccc(C(=O)Oc2cc(N)n(S(=O)(=O)c3ccc(C)cc3)n2)c1OC	-3.6	32.5*	-4.1	-32.5	-14.2
CCCN1C(=O)CC(C(=O)OC)=C1C	-52.6	-2.8	10.9	2.8	-14.4
COC(=O)C1C(=O)C2=C(CC1C)NC(=O)CC2c1ccccc1 (configuration not stated)	-6.8	15.7	2.7	-15.7	-12.5
Cc1ccc(S(=O)(=O)Cn2nnnc2C(C(C)C)N2CCN(C(=O)c3ccco3)CC2)cc1 (configuration not stated)	-10.8	-43.8	-8.0	43.8*	2.0
CCOC(=O)c1ccc(NC(=O)Cn2nnc(-c3ccccc3)n2)cc1	-7.7	-3.9	88.2*	3.9	98.4*
O=C(NC1CCCCCCC1)c1ccc2c(c1)N(Cc1ccc(F)cc1)C(=O)CS2=O (configuration not stated)	-10.2	13.1	12.4	-13.1	-26.1
O=C(NCCc1ccncc1)C(F)(F)F	-39.6	72.5*	15.5	-72.5	-19.6
O=S(=O)(Nc1ccc2c3c(cccc13)CC2)c1ccc(F)cc1	26.3	-10.4	-3.1	10.4	9.6
CCOC(=O)C1CCCN(Cc2cc(Br)c(OC)cc2OC)C1 (configuration not stated)	84.5*	98.5*	8.2	-98.5	-14.4
Cc1[nH]n(CCC#N)c(=O)c1CC(=O)N1CCN(c2ccccc2)CC1	2.3	3.8	-8.6	-3.8	7.1
COc1ccc2c(c1)CCc1c(C(=O)N3CCOCC3)noc1-2	-18.0	-3.4	-8.0	3.4	-22.3
O=C(N/N=C/C(Br)=C\c1ccccc1)c1n[nH]c2c1CCC2	61.8	4.5	91.4*	-4.5	68.9
O=C(COc1ccc([N+](=O)[O-])cc1)Nc1ccc(C(=O)NCc2cccnc2)cc1	-39.6	3.5	12.6	-3.5	-19.1
NC(=O)C1(N2CCCCC2)CCN(CC(=O)Nc2cc(Cl)ccc2Cl)CC1	79.5*	99.0*	2.5	-99.0	0.4
Cc1ccc2c(c1)N(CC(=O)Nc1ccc3c(c1)OCCO3)C(=O)CO2	90.9*	99.3*	8.3	-99.3	-1.6
CC(=O)Oc1cccc(N2C(=O)C3CC=CCC3C2=O)c1 (configuration not stated)	89.4*	-29.6	-11.8	29.6	-28.5
C#CCOc1ccc(Br)cc1/C=N/O	-4.0	46.5*	4.0	-46.5	-25.2
CCN(CC)S(=O)(=O)c1cccc(C(=O)OCC(=O)Nc2ccccc2OC(F)F)c1	-62.1	42.8*	-7.7	-42.8	-31.6
CC(=O)Nc1c(NCC(C)C)c2ccccc2oc1=O	-20.7	-5.5	3.2	5.5	10.1
Cc1cc(C(=O)NN=C2C3CC4CC(C3)CC2C4)c2ccccc2n1	-50.6	2.2	52.3*	-2.2	26.6
CCN(CC)S(=O)(=O)c1csc(C(=O)OCC(=O)c2ccccc2)c1	-0.8	-5.0	7.9	5.0	2.2
CCOC(=O)c1cc(=O)n(Cc2ccccc2C)c2ccccc12	-21.8	-17.0	85.7*	17.0	-45.6
O=C1CC(N2CCN(c3nc4ccccc4s3)CC2)C(=O)N1Cc1cccs1 (configuration not stated)	-28.6	-22.6	18.9	22.6	0.4
CCOC(=O)c1cccc(Nc2nc(C)cc(C)n2)c1	82.7*	-1.6	-8.0	1.6	-2.5
COc1cc2[nH]c(=O)n(CCC(=O)N3CCN(c4cc(Cl)ccc4C)CC3)c(=O)c2cc1OC	82.8*	1.7	-2.8	-1.7	0.9
CC(C)COCC1CC2(CC(C)C(=O)CC2=O)C(=O)O1 (configuration not stated)	-7.0	-2.0	-31.4	2.0	19.8
